Measured values taken from PubChem BioAssay.
Unmarked numbers belong to inactive results. Entries that show only a call come without a potency. For some assays here: Potency and affinity values are given separately. Calls of active or inactive are those of the source. Unless noted, the rule behind the calls is not given here.

Columns and labels:
[1] = antimalarial activity against Dd2 strain (AID 2302;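 active = growth inhibition above 50% at the single 2 µM test dose, taken to imply half-maximal potency below 2 µM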); conditions: P. falciparum Dd2 in RBCs, LDH growth readout, 72 h; at 2 µM; hits give high values
[2] = human hepatoma cell viability loss – ATP luminescence, cytotoxicity control for P. falciparum antimalarial project, primary screen (AID 2303;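 active = inhibition above 50%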); conditions: HepG2 viability, 24-48 h, at 10 µM, hits give high values
[3] = target: L-lactate dehydrogenase (Plasmodium falciparum (isolate CDC / Honduras)) (UniProt Q27743); assay: PfLDH activity inhibition – cell lysate, 3D7 strain, counter-screen for P. falciparum growth inhibition project (AID 2304); conditions: P. falciparum 3D7 crude extract, LDH APAD/NBT absorbance; at 2 µM; hits give high values
[4] = inhibition of 3D7 malaria parasite growth – strain 3D7 (AID 2306); conditions: P. falciparum 3D7 erythrocytic growth, LDH absorbance, 72 h; at 2 µM; hits give high values
[5] = target: Calcium-dependent protein kinase 1 (Plasmodium falciparum (isolate 3D7)) (UniProt P62344); assay: PfCDPK1 kinase inhibitors, biochemical, TCAMS library (AID 1159585; cut-off not given, nearly all actives have IC50 up to about 0.98 µM;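 note: inhibitors leave more ATP so luminescence rises with inhibition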); conditions: recombinant PfCDPK1, Kinase-Glo ATP depletion luminescence
[6] = target: Plasmodium falciparum protein kinase 6 (PK6, PF3D7_1337100) (UniProt Q8IDW1); assay: PfPK6 kinase inhibitors, biochemical, TCAMS library (AID 1159586); conditions: recombinant PfPK6, Kinase-Glo ATP depletion luminescence
[7] = target: Protein kinase 7 (PK7), Plasmodium falciparum 3D7 (PF3D7_0213400) (UniProt Q7YTF7); assay: inhibition of Plasmodium PK7 catalytic activity – biochemical, TCAMS antimalarial set, Kinase-Glo luminescence (AID 1159587); conditions: recombinant PfPK7, Kinase-Glo ATP depletion luminescence
[8] = target: Calcium-dependent protein kinase 4 (Plasmodium falciparum (isolate 3D7)) (UniProt Q8IBS5); assay: PfCDPK4 kinase inhibitors, biochemical, TCAMS library (AID 1159588; cut-off not given, nearly all actives have IC50 up to about 0.91 µM); conditions: recombinant PfCDPK4, Kinase-Glo ATP depletion luminescence
Chain of Calcium-dependent protein kinase 4 (Plasmodium falciparum (isolate 3D7)) (Q8IBS5 whole entry, looked up): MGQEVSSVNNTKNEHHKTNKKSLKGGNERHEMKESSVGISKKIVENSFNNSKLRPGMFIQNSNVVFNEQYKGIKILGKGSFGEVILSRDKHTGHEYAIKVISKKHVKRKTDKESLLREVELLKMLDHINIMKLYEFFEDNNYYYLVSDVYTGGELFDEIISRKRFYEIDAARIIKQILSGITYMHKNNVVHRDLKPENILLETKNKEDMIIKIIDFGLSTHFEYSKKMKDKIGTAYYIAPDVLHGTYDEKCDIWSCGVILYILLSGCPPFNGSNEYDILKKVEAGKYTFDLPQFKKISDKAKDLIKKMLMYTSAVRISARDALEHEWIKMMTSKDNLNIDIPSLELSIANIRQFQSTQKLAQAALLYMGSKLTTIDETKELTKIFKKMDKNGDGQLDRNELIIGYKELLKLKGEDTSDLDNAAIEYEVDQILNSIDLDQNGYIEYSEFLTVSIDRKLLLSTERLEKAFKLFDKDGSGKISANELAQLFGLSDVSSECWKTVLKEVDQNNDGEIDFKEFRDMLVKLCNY

Chain of Plasmodium falciparum protein kinase 6 (PK6, PF3D7_1337100) (Q8IDW1 1-305): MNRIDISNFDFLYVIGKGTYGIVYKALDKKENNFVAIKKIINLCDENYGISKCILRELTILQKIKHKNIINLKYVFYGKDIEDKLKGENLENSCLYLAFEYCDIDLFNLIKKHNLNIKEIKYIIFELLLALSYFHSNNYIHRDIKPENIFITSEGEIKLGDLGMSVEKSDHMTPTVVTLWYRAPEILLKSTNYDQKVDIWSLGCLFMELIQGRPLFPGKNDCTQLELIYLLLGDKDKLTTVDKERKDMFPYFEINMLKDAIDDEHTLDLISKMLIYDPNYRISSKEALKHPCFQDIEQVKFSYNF
Chain of Calcium-dependent protein kinase 1 (Plasmodium falciparum (isolate 3D7)) (P62344 whole entry, looked up): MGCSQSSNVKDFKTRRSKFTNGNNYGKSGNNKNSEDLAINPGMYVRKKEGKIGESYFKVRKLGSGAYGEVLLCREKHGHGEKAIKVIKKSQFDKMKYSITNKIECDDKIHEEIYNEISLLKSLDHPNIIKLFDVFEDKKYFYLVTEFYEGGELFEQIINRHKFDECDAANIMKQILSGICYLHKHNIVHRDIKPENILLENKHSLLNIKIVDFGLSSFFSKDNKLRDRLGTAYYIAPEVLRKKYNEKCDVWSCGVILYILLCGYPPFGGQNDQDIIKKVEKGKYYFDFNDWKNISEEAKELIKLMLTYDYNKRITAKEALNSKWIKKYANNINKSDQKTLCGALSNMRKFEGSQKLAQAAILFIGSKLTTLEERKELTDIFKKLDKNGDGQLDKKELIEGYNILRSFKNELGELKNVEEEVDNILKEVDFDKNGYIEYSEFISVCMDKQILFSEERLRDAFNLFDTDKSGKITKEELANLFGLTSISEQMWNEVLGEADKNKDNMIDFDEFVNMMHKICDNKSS
Chain of L-lactate dehydrogenase (Plasmodium falciparum (isolate CDC / Honduras)) (Q27743 whole entry, looked up): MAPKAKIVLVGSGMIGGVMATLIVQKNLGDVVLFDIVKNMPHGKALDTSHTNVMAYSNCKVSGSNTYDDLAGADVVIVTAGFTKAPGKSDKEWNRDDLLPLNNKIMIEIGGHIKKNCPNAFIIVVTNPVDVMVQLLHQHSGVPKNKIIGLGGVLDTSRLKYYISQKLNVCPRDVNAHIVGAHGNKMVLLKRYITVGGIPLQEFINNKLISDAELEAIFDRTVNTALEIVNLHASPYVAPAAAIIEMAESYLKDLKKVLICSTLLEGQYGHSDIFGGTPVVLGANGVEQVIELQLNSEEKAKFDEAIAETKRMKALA
Chain of Protein kinase 7 (PK7), Plasmodium falciparum 3D7 (PF3D7_0213400) (Q7YTF7 1-343): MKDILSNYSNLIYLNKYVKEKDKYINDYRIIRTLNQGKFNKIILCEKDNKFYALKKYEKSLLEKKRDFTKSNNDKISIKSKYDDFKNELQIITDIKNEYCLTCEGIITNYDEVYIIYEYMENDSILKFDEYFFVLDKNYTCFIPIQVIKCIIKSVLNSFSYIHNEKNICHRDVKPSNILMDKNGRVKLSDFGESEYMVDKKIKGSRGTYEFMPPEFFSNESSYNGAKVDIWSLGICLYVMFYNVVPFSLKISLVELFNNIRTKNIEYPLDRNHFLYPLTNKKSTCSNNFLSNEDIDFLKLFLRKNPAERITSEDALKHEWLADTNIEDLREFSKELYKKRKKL

Compound	growth inhibition [1]	inhibition [2]	inhibition [3] [%]	growth inhibition [4]	outcome [5]	outcome [6]	outcome [7]	outcome [8]
C[C@@H](C(N)=O)N1CCCCC1c1ccc(OCc2cccc(F)c2)cc1 (stereo not given in full)	96% (active)	79% (active)	9	84% (active)	inactive	inactive	inactive	inactive
CNC(=O)c1cnc(Nc2ccc(OCC(O)CN(C)C)cc2)nc1Nc1cccc(OC)c1 (stereo not given)	97% (active)	31%	1	103% (active)	inactive	inactive	inactive	inactive
Cc1cccc2[nH]c(-c3ccc(-c4cccc(CNCCCN5CCCC5=O)c4)s3)nc12	26%	14%	-9	101% (active)	inactive	inactive	inactive	inactive
CC(C)CN(c1nc(C(=O)NNC(=O)[C@H](CC2CC2)NC(=O)c2cc3cc(OCCN(C)C)ccc3o2)cs1)C1CC1	97% (active)	-5%	-4	87% (active)	inactive	inactive	inactive	inactive
Cc1cccc2[nH]c(-c3cccc(-c4ccc(NC(=O)C(C)CN5CCN(C)CC5)cc4)c3)nc12 (stereo not given)	100% (active)	7%	-6	99% (active)	inactive	inactive	inactive	inactive
Oc1ccc(-c2nc3c4cc(I)ccc4c4ccc(I)cc4c3[nH]2)cc1	51% (active)	-3%	2	98% (active)	inactive	inactive	inactive	inactive
CC(Cc1ccc(OCCCCOc2ccccc2)cc1)NCCc1ccc(Oc2ccccc2)cc1 (stereo not given)	95% (active)	99% (active)	5	89% (active)	inactive	inactive	inactive	inactive
Cn1cc(C2CCN(CCCCNC(=O)c3ccc(C(=O)Nc4ccc(C#N)cc4)cc3)CC2)c2ccccc21	58% (active)	16%	-4	100% (active)	inactive	inactive	inactive	inactive
CN1CCN(c2cc(-c3cccnc3)nc(-c3ccncc3)n2)CC1	89% (active)	11%	1	100% (active)	inactive	inactive	inactive	inactive
Cc1nc2ccc(F)cc2n1C1CCN(C(=O)Cc2ccc(F)c(F)c2)CC1	99% (active)	2%	0	100% (active)	inactive	inactive	inactive	inactive
COc1cccc(NC(=O)NCCNc2ccnc(Nc3ccc(F)cc3)n2)c1	1%	18%	4	94% (active)	inactive	inactive	inactive	inactive
CCC(CC)NCc1c(O)ccc2c(CNC(CC)CC)c(O)ccc12	94% (active)	4%	0	100% (active)	inactive	inactive	inactive	inactive
Cc1cc(Nc2ccnc(-c3ccc(Cl)cc3)n2)ccn1	23%	6%	-4	94% (active)	inactive	inactive	inactive	inactive
O=C(Nc1ccccc1)N(Cc1ccc(-c2ccc(CNCc3ccc4c(c3)OCO4)cc2)cc1)C1CCN(Cc2ccccc2)CC1	41%	21%	-1	98% (active)	inactive	inactive	inactive	inactive
CC(C)C[C@@H](C(=O)Nc1ccc(Cc2ccc(NC(=O)[C@H](CC(C)C)N(C)C(=O)OC(C)(C)C)cc2)cc1)N(C)C(=O)OC(C)(C)C	57% (active)	17%	2	92% (active)	inactive	inactive	inactive	inactive
Cc1ccc(Nc2nc(C)cc(NC3CC3)n2)cc1	15%	-4%	5	97% (active)	inactive	inactive	inactive	inactive
COc1ccc2c(NN=Cc3cccnc3)ccnc2c1	26%	3%	-4	97% (active)	inactive	inactive	inactive	inactive
CC(C)c1ccc(NC(=O)NCCCC2CCCN(CCCCCNC(=O)/C=C/c3ccc(Cl)c(Cl)c3)C2)cc1 (stereo not given)	42%	25%	-2	90% (active)	inactive	inactive	inactive	inactive
CN1CCCC1CCNCc1cccc(-c2cnc(N3CCCC(C)(C)C3)nc2)c1 (stereo not given)	95% (active)	99% (active)	5	98% (active)	inactive	inactive	inactive	inactive
CCOc1cc(NCCSCc2nc[nH]c2C)nc2ccccc12	10%	4%	1	92% (active)	inactive	inactive	inactive	inactive

Compound	growth inhibition [1]	inhibition [2]	inhibition [3] [%]	growth inhibition [4]	outcome [5]	outcome [6]	outcome [7]	outcome [8]
Fc1ccc(C=NNc2nc3ccccc3[nH]2)cc1	58% (active)	-7%	-2	98% (active)	inactive	inactive	inactive	inactive
O=C(Cn1c(CCc2cccc(F)c2F)cc(=O)c2ccccc21)N(CCN1CCCCC1)Cc1ccc(-c2ccc(C(F)(F)F)cc2)cc1	59% (active)	9%	-6	101% (active)	inactive	inactive	inactive	inactive
Cc1ncccc1C(=O)Nc1cccc(-c2cccc(-c3nc4c(C)cccc4[nH]3)c2)c1	69% (active)	6%	4	93% (active)	inactive	inactive	inactive	inactive
COc1ccc(CN2CCC(NCc3cccc([N+](=O)[O-])c3)CC2)cc1	3%	6%	2	92% (active)	inactive	inactive	inactive	inactive
Cc1ccc(F)c(CN2CCC(N3CC(c4ccccc4)(c4ccccc4)OC3=O)CC2)c1Cl	89% (active)	11%	-4	95% (active)	inactive	inactive	inactive	inactive
O=C(Cn1c(CCc2cccc(F)c2F)cc(=O)c2ccccc21)N(Cc1ccc(-c2ccc(C(F)(F)F)cc2)cc1)C1CCN(CCN2CCOCC2)CC1	41%	53% (active)	4	101% (active)	inactive	inactive	inactive	inactive
COC(=O)c1ccc2nc(-c3cc(OC)c(O)c(C(=O)NC4CCN(Cc5ccccc5)CC4)c3)[nH]c2c1	-2%	8%	0	85% (active)	inactive	inactive	inactive	inactive
CC(C)(C)[C@@H](Nc1ccc(C#N)c2ccccc12)C(=O)NC1(Cc2ccc(O)c(Br)c2)CCCC1	16%	2%	-2	84% (active)	inactive	inactive	inactive	inactive
CN=C(NC)c1cccc(NC(=O)C=Cc2ccc(C=CC(=O)Nc3cccc(C(=NC)NC)c3)cc2)c1	99% (active)	21%	2	98% (active)	inactive	inactive	inactive	inactive
CCc1cc(NC2CCN(C)CC2)nc(Nc2ccc(C)cc2)n1	11%	3%	-7	95% (active)	inactive	inactive	inactive	inactive
O=C(/C=C/c1ccc(Cl)c(Cl)c1)NC1CCC(CN2CCC(Cc3cc4ccccc4[nH]3)CC2)CC1 (stereo not given)	74% (active)	99% (active)	-8	100% (active)	inactive	inactive	inactive	inactive
COc1ccc2ncc(F)c(CCN3C[C@H](CNCc4ccc(F)cc4)[C@H](O)C3)c2n1	21%	38%	-1	93% (active)	inactive	inactive	inactive	inactive
Cc1ccccc1C1CCN(C2CCC(NC(=O)/C=C/c3cccc(Cl)c3)CC2)CC1 (stereo not given)	34%	70% (active)	-3	98% (active)	inactive	inactive	inactive	inactive
O=C(Nc1cccc(CN2CCN(Cc3ccc(O)cc3)CC2)c1)c1ccc(-c2ccccc2)cc1	67% (active)	40%	1	101% (active)	inactive	inactive	inactive	inactive
CC(C)(CC1CCCCC1)NC(=O)[C@H](CC1CCCCC1)Nc1ccc(C#N)c2ccccc12	52% (active)	14%	-2	98% (active)	inactive	inactive	inactive	inactive
CC(=O)Nc1ccc(C(=O)Nc2cccc(-c3cccc(-c4nc5c(C)cccc5[nH]4)c3)c2)cn1	100% (active)	16%	-2	101% (active)	inactive	inactive	inactive	inactive
Cc1cccc(N2C(N)=NC(N)=NC2(C)C)c1C	-2%	-2%	-6	90% (active)	inactive	inactive	inactive	inactive
CCC(C)Oc1ccc2nc(N)nc(N)c2c1Cl (stereo not given)	-1%	57% (active)	-2	96% (active)	inactive	inactive	inactive	inactive
O=C(NC1CC1)c1ccc(N2CCC(Cc3ccccc3)CC2)c([N+](=O)[O-])c1	83% (active)	12%	-1	96% (active)	inactive	inactive	inactive	inactive
O=C(/C=C/c1ccc(Cl)c(Cl)c1)NCCCCCN1CCC(NC(=O)NC2CCCC2)CC1	31%	21%	-1	99% (active)	inactive	inactive	inactive	inactive
